High-throughput results deposited in PubChem BioAssay by several laboratories.
Compounds with a hit are over-represented: about 1.6% of the library has one in this group of screens.
PERK inhibitor = block of dimerizer-induced PERK translation repression, primary screen, PERK inhibitor project, CHO PERK-DD cells, SEAP luminescence, HTS; Eukaryotic translation initiation factor 2-alpha kinase 3 (Homo sapiens), Q9NZJ5; CHO PERK-DD fusion, SEAP luminescence translation reporter; inhibition, % at 5.6 µM; 220,000 tested, 0.17% active; AID 1416, 2008;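 active = inhibition above the mean inhibition of all tested compounds plus 3 SD, set separately per screening campaign, cut at about 2.9% in these data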;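 note: PERK kinase domain activated by AP20187 dimerizer at 100 nM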
PABP1 MLLE inh = inhibitors of PABP1 MLLE–PAM2 peptide binding, primary screen, biochemical, fluorescence polarization, FITC-PAM2, GST-MLLE | inhibition, % at 20 µM | 360,000 tested, 0.36% active | AID 588489, 2011; in the data active = inhibition above about 35%, passing the limit was not always enough
eIF4E-4G inh = eIF4E–eIF4G protein interaction inhibitors, primary screen, biochemical, uHTS, TR-FRET, eIF4GI fragment; Eukaryotic translation initiation factor 4E (Mus musculus) + Eukaryotic translation …; TR-FRET eIF4E-eIF4GI(517-606) binding, 2 h; inhibition, % at 21.7 µM; 220,000 tested, 0.37% active;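 active = inhibition above about 30%, limit read from the data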
eIF4H inh = human eIF4H binding inhibitors, primary screen, translation initiation inhibitor project, biochemical, uHTS, fluorescence polarization | Eukaryotic translation initiation factor 4H (Homo sapiens), Q15056 | eIF4H fluorescence polarization binding assay | inhibition, % at 35 µM | 290,000 tested, 0.94% active | AID 2012, 2009;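 note: calls also rest on retests at 20 µM and on dose response follow-up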
PABP polyA inh = PABP poly(A) RNA binding inhibitors, primary screen, biochemical, fluorescence polarization, uHTS; Polyadenylate-binding protein 1 (Homo sapiens), P11940; inhibition, % at 35 µM; 290,000 tested, 1% active; AID 2014, 2009;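 note: calls also rest on retests at 20 µM and on dose response follow-up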
Of the large screens only hits and unclear results are named; the others gave an inactive call; [ ] = remark or other dose. Unless noted, the rule behind the calls is not given here.

Cc1cnc(C=NNC(N)=S)c2cccc(N)c12	PABP1 MLLE inh 42.7 (no result: PERK inhibitor, eIF4E-4G inh, eIF4H inh, PABP polyA inh)
COc1cc(/C=C2\C(=O)N(c3ccc(NC(C)=O)cc3)N=C2c2ccccc2)ccc1O	none
Cc1ccccc1/C=C\c1nc2ccccc2c(=O)n1Cc1ccccc1	none
CC1CC(C)(C)NC(=S)N1CCCC(=O)Nc1ccc(Br)cc1 (stereo unspecified)	none
NC(=O)C1=C[C@@H](c2ccc(C(F)(F)F)cc2)C[C@@H](OCc2ccc(CO)cc2)O1	none
O=C(NC(=S)NCCO)c1cn(-c2ccccc2)nc1-c1ccccc1	PABP1 MLLE inh 50
COc1ccc([N+](=O)[O-])cc1N(CC(O)CN1CCOCC1)S(=O)(=O)c1ccccc1 (stereo unspecified)	none (no result: PERK inhibitor, eIF4E-4G inh)
CN(C)CCNc1oc(COc2ccc(Cl)cc2Cl)nc1C#N	PABP polyA inh 62
O=C(CSCC(=O)N1CCCCC1)Nc1nc(-c2ccccc2)c(-c2ccccc2)s1	eIF4H inh 80, PABP polyA inh 17
Cn1c(N)c(C(=O)COC(=O)CCc2nc3ccccc3s2)c(=O)n(C)c1=O	none
Cc1cc(C)c(S(=O)(=O)c2ccccc2)c(=O)[nH]1	none (no result: PERK inhibitor, eIF4E-4G inh)
COc1ccc(/C=C2\C(=O)N(c3nc(-c4ccc(Br)cc4)cs3)N=C2c2ccccc2)cc1	none (no result: PABP1 MLLE inh, eIF4E-4G inh, eIF4H inh, PABP polyA inh)
COc1cccc(NC(=O)N(CCCN2CCOCC2)C(C)c2cc3cccc(OC)c3o2)c1 (stereo unspecified)	none
CC(/C=N/n1c(-c2cc(C)[nH]n2)n[nH]c1=S)=C\c1ccccc1	eIF4H inh active, PABP polyA inh 64.4
O=C(N/N=C/c1sc(=O)[nH]c1-[n+]1ccccc1)c1ccccc1[O-]	PABP1 MLLE inh 61
O=c1cc2oc3cc(O)c(O)cc3c(-c3ccccc3O)c-2cc1O	PERK inhibitor 3.1, eIF4H inh inconclusive, PABP polyA inh inconclusive
Nc1ccc2nn(-c3cccc4ccccc34)nc2c1	eIF4H inh 91.0
Oc1ccc(C(=S)N2CCCCCC2)cc1	PABP1 MLLE inh 37
Cc1ccc(CC(=O)NNC(=O)c2ccncc2)cc1C	PABP1 MLLE inh 57 (no result: PERK inhibitor, eIF4E-4G inh, eIF4H inh, PABP polyA inh)
C(=C\c1ccccc1)/CSc1ccccn1	eIF4H inh active, PABP polyA inh 56.9
CN1CCN(C2=C(Cl)C(=O)C(c3cnc(N4CCCCC4)s3)=C(Cl)C2=O)CC1	eIF4E-4G inh 53.6[fluorescence artefact?], eIF4H inh inconclusive
CCOC(=O)COc1cccc2c(=O)n(CC(=O)N3CCCCC3)ccc12	eIF4H inh 103, PABP polyA inh 61
Cc1ccc(-c2cc(C(=O)Nc3ccc(S(=O)(=O)Nc4nccs4)cc3)c3ccccc3n2)c(C)c1	eIF4H inh 60, PABP polyA inh active
O=C(C1CCN(c2ncnc3c2nc2n3CCCCC2)CC1)N1CCCCC1	none (no result: PERK inhibitor, eIF4E-4G inh)
OCCNCCSc1nc(C2CCCCC2)n(-c2ccccc2Cl)n1	eIF4H inh 4.8
CC(C)c1ccc(/C=N/NC(=O)c2ccccn2)cc1	eIF4E-4G inh 55
O=[N+]([O-])c1ccc(N2CCN(CCOCCO)CC2)c([N+](=O)[O-])c1	none
O=C(CN1C(=O)S/C(=C\c2ccc(-c3cc(C(=O)O)ccc3Cl)o2)C1=O)Nc1ccc2c(c1)OCO2	eIF4H inh 68, PABP polyA inh 38 (no result: PERK inhibitor, eIF4E-4G inh)
COc1ccccc1NS(=O)(=O)c1ccc(NN=C2CCCC2)c([N+](=O)[O-])c1	eIF4E-4G inh 67[fluorescence artefact?]
C[C@H](O)[C@H](O)[C@H]1CNc2nc(N)[nH]c(=O)c2N1	PABP1 MLLE inh 89.2 (no result: PERK inhibitor, eIF4E-4G inh, eIF4H inh, PABP polyA inh)
COC/C=C/C1=CC2=CC(=O)C(C)(OC(=O)c3ccco3)C(=O)C2=CO1 (stereo unspecified)	eIF4H inh inconclusive, PABP polyA inh inconclusive (no result: PERK inhibitor, PABP1 MLLE inh)
Cc1ccc2nsnc2c1S(=O)(=O)N1CCCC1	none
O=C(CSc1nc2ccccc2[nH]1)N1CCCCC1	none
Cc1cc(C)c(S(=O)(=O)NCc2ccc3c(c2)cc(C)n3C)c(C)c1	none
COc1ccc(Cl)c2sc(N(CCN(C)C)C(=O)c3ccc4c(c3)OCCO4)nc12	none (no result: PERK inhibitor, eIF4E-4G inh, eIF4H inh, PABP polyA inh)
CCCCOc1ccc(C(=O)Nn2cnnc2)cc1	none
Cc1ccc(NC(=S)N2CCc3[nH]c4ccccc4c3C2)cc1	none
Cn1c(N)c(C(=O)COC(=O)c2cc(-c3ccco3)nc3ccccc23)c(=O)n(Cc2ccccc2)c1=O	none (no result: PABP1 MLLE inh)
O=C(Cn1cnc([N+](=O)[O-])n1)N/N=C/c1ccccc1O	PERK inhibitor 3.4
Cc1cc(C)cc(CC2CC(=O)N(c3ccc4c(c3)OCCO4)C2=O)c1 (stereo unspecified)	none
COc1cc(C(=O)Nc2cc(C)ccc2C)ccc1OCc1c(C)noc1C	none (no result: PERK inhibitor, eIF4E-4G inh, eIF4H inh, PABP polyA inh)
N=c1ccccn1CC(O)COc1ccccc1 (stereo unspecified)	eIF4H inh inconclusive, PABP polyA inh inconclusive
COc1ccc2c3c1OC1CC(O)C=CC31CCN(C)C2 (stereo unspecified)	PERK inhibitor 3.1
COc1cc(C(=O)NCC(=O)n2nc(C)cc2C)cc(OC)c1OC	none
CC1=NN(c2ccc(C(=O)OC(C)C)cc2)C(=O)/C1=C\C=C\c1ccco1	none
O=C(CNS(=O)(=O)c1cccs1)N1CCCCC1	none (no result: PERK inhibitor, eIF4E-4G inh)
O=C1NC(c2ccccc2)=N/C1=C/c1ccco1	none
Cn1cnc(S(=O)(=O)N2CCc3ccccc32)c1	PERK inhibitor 3.1
COc1ccc(/C=C2\SC(=S)N(CCCC(=O)NNC(=O)c3ccccc3O)C2=O)cc1	none
COc1ccc(/C=C/C(=O)OCC(=O)Nc2ncc(Cl)cc2Cl)cc1	none (no result: PERK inhibitor, eIF4E-4G inh, eIF4H inh, PABP polyA inh)
COc1cccc(-c2cccc(NC(=O)C3CCN(C4CCOCC4)CC3)c2)c1	none (no result: PERK inhibitor, eIF4E-4G inh)
Oc1ccc(Br)cc1C=Nc1cccn2cc(-c3ccccc3)nc12	PABP1 MLLE inh 40
COCCn1c(C)cc(C(=O)COC(=O)c2n[nH]c3ccccc23)c1C	none
O=C(c1cc2ccccc2oc1=O)N1CCCC1	none
CCC(CC)C(=O)NCc1ccc2c(c1)cc(C)n2C	none
COC(=O)N/N=C(C)\C=C\c1ccco1	none
Cc1c(C(=O)O)cccc1-c1ccc(/C=C2\SC(=O)NC2=O)o1	eIF4H inh 54, PABP polyA inh 34 (no result: PERK inhibitor, eIF4E-4G inh)
CCCc1nc2sc3ccccc3c(=O)c2c(=O)n1Cc1ccco1	eIF4H inh 64.0, PABP polyA inh 48.8
O=C(/C=C/c1ccc(-c2ccccc2[N+](=O)[O-])o1)c1ccco1	PABP1 MLLE inh 52.0
Fc1c(F)c(F)c(/C=N/NC(=S)Nc2cccnc2)c(F)c1F	PABP1 MLLE inh 40.0
Cc1ccccc1NC(=S)/C(=C(\[O-])c1cc(C)n(Cc2ccccc2Cl)c1C)[n+]1ccccc1	none
COc1cc(OC)c(-c2nn3c(-c4ccco4)nnc3s2)cc1OC	eIF4H inh 75.4
O=C(COC(=O)c1ccccc1NC(=O)c1ccco1)Nc1ncc(Cl)cc1Cl	none
O=S(=O)(O)c1cnccc1Nc1cccc(C(F)(F)F)c1	none (no result: PERK inhibitor, eIF4E-4G inh, eIF4H inh, PABP polyA inh)
